# Measurements reported in the supplement of paper PMC4466140.
# Experiments:
# Assay in all cases: SPOT peptide array binding signal intensity (averaged, normalized) (arbitrary units (background-subtracted, floor 0; scale differs between SH3 domains)); higher = stronger binding of the SH3 domain to the peptide
# AgAbp1 = biological target: AgAbp1
# How it was run: (§1)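 Binding signal is given in arbitrary units that differ between domains and is the normalized, background-subtracted spot intensity averaged across replicates. Each GST-SH3 fusion from one of four yeast species was made in E. coli BL21(DE3), purified on glutathione Sepharose and incubated at 10 μg/ml overnight at 4°C on cellulose-bound synthetic 15-mer peptides in which cysteines were replaced by serines. Detection used anti-GST antibody, an HRP anti-mouse secondary and luminol, followed by imaging and Genespotter quantification.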
# AgBbc1 = biological target: AgBbc1
# How it was run: as §1
# AgBem1-D1 = biological target: AgBem1-D1
# How it was run: as §1
# AgBzz1-D1 = biological target: AgBzz1-D1
# How it was run: as §1
# AgBzz1-D2 = biological target: AgBzz1-D2
# How it was run: as §1
# AgCyk3 = biological target: AgCyk3
# How it was run: as §1
# AgFus1 = biological target: AgFus1
# How it was run: as §1
# AgHof1 = biological target: AgHof1
# How it was run: as §1
# AgHse1 = biological target: AgHse1
# How it was run: as §1
# AgLsb1 = biological target: AgLsb1
# How it was run: as §1
# AgLsb4 = biological target: AgLsb4
# How it was run: as §1
# AgMyo5 = biological target: AgMyo5
# How it was run: as §1
# AgNbp2 = biological target: AgNbp2
# How it was run: as §1
# AgRvs167 = biological target: AgRvs167
# How it was run: as §1
# AgSho1 = biological target: AgSho1
# How it was run: as §1
# AgSla1-D1-D2 = biological target: AgSla1-D1-D2
# How it was run: as §1
# AgSla1-D3 = biological target: AgSla1-D3
# How it was run: as §1
# CaAbp1-D1 = biological target: CaAbp1-D1
# How it was run: as §1
# CaAbp1-D2 = biological target: CaAbp1-D2
# How it was run: as §1
# CaBbc1 = biological target: CaBbc1
# How it was run: as §1
# CaBem1-D1 = biological target: CaBem1-D1
# How it was run: as §1
# CaBzz1-D1 = biological target: CaBzz1-D1
# How it was run: as §1
# CaBzz1-D2 = biological target: CaBzz1-D2
# How it was run: as §1
# CaCyk3 = biological target: CaCyk3
# How it was run: as §1
# CaFus1 = biological target: CaFus1
# How it was run: as §1
# CaHof1 = biological target: CaHof1
# How it was run: as §1
# CaHse1 = biological target: CaHse1
# How it was run: as §1
# CaLsb1 = biological target: CaLsb1
# How it was run: as §1
# CaLsb4 = biological target: CaLsb4
# How it was run: as §1
# CaMyo5 = biological target: CaMyo5
# How it was run: as §1
# CaNbp2 = biological target: CaNbp2
# How it was run: as §1
# CaRvs167 = biological target: CaRvs167
# How it was run: as §1
# CaRvs167-3 = biological target: CaRvs167-3
# How it was run: as §1
# CaSho1 = biological target: CaSho1
# How it was run: as §1
# CaSla1-D1-D2 = biological target: CaSla1-D1-D2
# How it was run: as §1
# CaSla1-D3 = biological target: CaSla1-D3
# How it was run: as §1
# ScAbp1 = biological target: ScAbp1
# How it was run: as §1
# ScBbc1 = biological target: ScBbc1
# How it was run: as §1
# ScBem1-D1 = biological target: ScBem1-D1
# How it was run: as §1
# ScBzz1-D1 = biological target: ScBzz1-D1
# How it was run: as §1
# ScBzz1-D2 = biological target: ScBzz1-D2
# How it was run: as §1
# ScCyk3 = biological target: ScCyk3
# How it was run: as §1
# ScFus1 = biological target: ScFus1
# How it was run: as §1
# ScHof1 = biological target: ScHof1
# How it was run: as §1
# ScHse1 = biological target: ScHse1
# How it was run: as §1
# ScLsb1 = biological target: ScLsb1
# How it was run: as §1
# ScLsb2 = biological target: ScLsb2
# How it was run: as §1
# ScLsb3 = biological target: ScLsb3
# How it was run: as §1
# ScLsb4 = biological target: ScLsb4
# How it was run: as §1
# ScMyo3 = biological target: ScMyo3
# How it was run: as §1
# ScMyo5 = biological target: ScMyo5
# How it was run: as §1
# ScNbp2 = biological target: ScNbp2
# How it was run: as §1
# ScPex13 = biological target: ScPex13
# How it was run: as §1
# ScRvs167 = biological target: ScRvs167
# How it was run: as §1
# ScSho1 = biological target: ScSho1
# How it was run: as §1
# ScSla1-D1-D2 = biological target: ScSla1-D1-D2
# How it was run: as §1
# ScSla1-D3 = biological target: ScSla1-D3
# How it was run: as §1
# SpAbp1-D1 = biological target: SpAbp1-D1
# How it was run: as §1
# SpBbc1 = biological target: SpBbc1
# How it was run: as §1
# SpBzz1-D1 = biological target: SpBzz1-D1
# How it was run: as §1
# SpBzz1-D2 = biological target: SpBzz1-D2
# How it was run: as §1
# SpCyk3 = biological target: SpCyk3
# How it was run: as §1
# SpHof1 = biological target: SpHof1
# How it was run: as §1
# SpHof1-2 = biological target: SpHof1-2
# How it was run: as §1
# SpHof1-3 = biological target: SpHof1-3
# How it was run: as §1
# SpHse1 = biological target: SpHse1
# How it was run: as §1
# SpLsb1 = biological target: SpLsb1
# How it was run: as §1
# SpLsb4 = biological target: SpLsb4
# How it was run: as §1
# SpMyo1 = biological target: SpMyo1
# How it was run: as §1
# SpNbp2 = biological target: SpNbp2
# How it was run: as §1
# SpPex13 = biological target: SpPex13
# How it was run: as §1
# SpRvs167 = biological target: SpRvs167
# How it was run: as §1
# SpSla1-D1-D2 = biological target: SpSla1-D1-D2
# How it was run: as §1
# SpSla1-D3 = biological target: SpSla1-D3
# How it was run: as §1
binder,measurement,setting,value
FTLPPPPPPPGLDEL,SPOT peptide array binding signal intensity,AgAbp1,≤ 0
same,SPOT peptide array binding signal intensity,AgBbc1,≤ 0
same,SPOT peptide array binding signal intensity,AgBem1-D1,≤ 0
same,SPOT peptide array binding signal intensity,AgBzz1-D1,≤ 0
same,SPOT peptide array binding signal intensity,AgBzz1-D2,3
same,SPOT peptide array binding signal intensity,AgCyk3,≤ 0
same,SPOT peptide array binding signal intensity,AgFus1,≤ 0
same,SPOT peptide array binding signal intensity,AgHof1,85.8
same,SPOT peptide array binding signal intensity,AgHse1,≤ 0
same,SPOT peptide array binding signal intensity,AgLsb1,≤ 0
same,SPOT peptide array binding signal intensity,AgLsb4,≤ 0
same,SPOT peptide array binding signal intensity,AgMyo5,1170
same,SPOT peptide array binding signal intensity,AgNbp2,≤ 0
same,SPOT peptide array binding signal intensity,AgRvs167,0.833
same,SPOT peptide array binding signal intensity,AgSho1,≤ 0
same,SPOT peptide array binding signal intensity,AgSla1-D1-D2,4
same,SPOT peptide array binding signal intensity,AgSla1-D3,≤ 0
same,SPOT peptide array binding signal intensity,CaAbp1-D1,≤ 0
same,SPOT peptide array binding signal intensity,CaAbp1-D2,≤ 0
same,SPOT peptide array binding signal intensity,CaBbc1,≤ 0
same,SPOT peptide array binding signal intensity,CaBem1-D1,≤ 0
same,SPOT peptide array binding signal intensity,CaBzz1-D1,491
same,SPOT peptide array binding signal intensity,CaBzz1-D2,23
same,SPOT peptide array binding signal intensity,CaCyk3,≤ 0
same,SPOT peptide array binding signal intensity,CaFus1,≤ 0
same,SPOT peptide array binding signal intensity,CaHof1,0.5
same,SPOT peptide array binding signal intensity,CaHse1,≤ 0
same,SPOT peptide array binding signal intensity,CaLsb1,≤ 0
same,SPOT peptide array binding signal intensity,CaLsb4,≤ 0
same,SPOT peptide array binding signal intensity,CaMyo5,33.8
same,SPOT peptide array binding signal intensity,CaNbp2,≤ 0
same,SPOT peptide array binding signal intensity,CaRvs167,≤ 0
same,SPOT peptide array binding signal intensity,CaRvs167-3,≤ 0
same,SPOT peptide array binding signal intensity,CaSho1,≤ 0
same,SPOT peptide array binding signal intensity,CaSla1-D1-D2,7
same,SPOT peptide array binding signal intensity,CaSla1-D3,≤ 0
same,SPOT peptide array binding signal intensity,ScAbp1,≤ 0
same,SPOT peptide array binding signal intensity,ScBbc1,2
same,SPOT peptide array binding signal intensity,ScBem1-D1,≤ 0
same,SPOT peptide array binding signal intensity,ScBzz1-D1,12
same,SPOT peptide array binding signal intensity,ScBzz1-D2,0.5
same,SPOT peptide array binding signal intensity,ScCyk3,≤ 0
same,SPOT peptide array binding signal intensity,ScFus1,≤ 0
same,SPOT peptide array binding signal intensity,ScHof1,204
same,SPOT peptide array binding signal intensity,ScHse1,≤ 0
same,SPOT peptide array binding signal intensity,ScLsb1,0.25
same,SPOT peptide array binding signal intensity,ScLsb2,≤ 0
same,SPOT peptide array binding signal intensity,ScLsb3,≤ 0
same,SPOT peptide array binding signal intensity,ScLsb4,≤ 0
same,SPOT peptide array binding signal intensity,ScMyo3,1360
same,SPOT peptide array binding signal intensity,ScMyo5,1880
same,SPOT peptide array binding signal intensity,ScNbp2,1
same,SPOT peptide array binding signal intensity,ScPex13,1
same,SPOT peptide array binding signal intensity,ScRvs167,≤ 0
same,SPOT peptide array binding signal intensity,ScSho1,≤ 0
same,SPOT peptide array binding signal intensity,ScSla1-D1-D2,4.5
same,SPOT peptide array binding signal intensity,ScSla1-D3,1.5
same,SPOT peptide array binding signal intensity,SpAbp1-D1,≤ 0
same,SPOT peptide array binding signal intensity,SpBbc1,≤ 0
same,SPOT peptide array binding signal intensity,SpBzz1-D1,1530
same,SPOT peptide array binding signal intensity,SpBzz1-D2,9.25
same,SPOT peptide array binding signal intensity,SpCyk3,≤ 0
same,SPOT peptide array binding signal intensity,SpHof1,2.5
same,SPOT peptide array binding signal intensity,SpHof1-2,1
same,SPOT peptide array binding signal intensity,SpHof1-3,5.75
same,SPOT peptide array binding signal intensity,SpHse1,≤ 0
same,SPOT peptide array binding signal intensity,SpLsb1,≤ 0
same,SPOT peptide array binding signal intensity,SpLsb4,≤ 0
same,SPOT peptide array binding signal intensity,SpMyo1,1110
same,SPOT peptide array binding signal intensity,SpNbp2,≤ 0
same,SPOT peptide array binding signal intensity,SpPex13,≤ 0
same,SPOT peptide array binding signal intensity,SpRvs167,16.7
same,SPOT peptide array binding signal intensity,SpSla1-D1-D2,≤ 0
same,SPOT peptide array binding signal intensity,SpSla1-D3,≤ 0
